Compound activity (PubChem BioAssay)
Epigenetic reg: regulators of epigenetic silencing causing reporter derepression in mouse cells; AID 1865; Potency, µM (highest dose often 53.9 µM), for inactives: at the highest dose GFP activation, actives largely listed as activators; murine LDR cells, GFP reporter derepression, 30 h; 280,000 tested, 0.2% active; further: % of control where 0% means no effect; nearly all actives have a fitted effect of over 60% in size
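Derepression of a silenced CMV-GFP reporter in murine LDR cells is scored by enumerating GFP-positive cells with a laser-scanning microplate cytometer after 30 hours of treatment at 37 C.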
PINK1 modulator: PINK1 expression modulation; PINK1 immunofluorescence, high-content cytometry, 24 h; 410,000 tested, 0.2% active; Potency, µM (series often up to 76.6 µM), for inactives: top-dose activation (PINK1 increase), hits mostly activators; active means well fitted activation curve with a large enough effect; inconclusive means small, poorly fitted or top-dose-only effect; cell line not stated here; further: % of control where 0% means no effect; nearly all actives have a fitted effect of over 65% in size
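Measures PINK1 amount and localization on or inside mitochondria by immunofluorescence. Stable cells get compounds at 5 concentrations for 24 hours before fixation and staining; CCCP controls included.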
HTT cytoprotect: cytoprotection in Huntington HTT-Q103 PC12 cell model | PC12 HTT-Q103 induced, cytoprotection, ATP luminescence, 40 h | 230,000 tested, 0.14% active | Potency, µM (series often up to 56.4 µM), inactives show cytoprotection (ATP increase), actives largely listed as activators | AID 1471; further: % of control where 0% means no effect; nearly all actives have a fitted effect of over 45% in size
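PC12 cells stably carrying ecdysone-inducible Htt exon 1 (Q103)–GFP were induced with 100 nM tebufenozide (final) alongside library compounds in a dose series. Cytoprotection was scored as retained ATP by ATPlite luminescence.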
HTT aggregate: mutant huntingtin aggregation inhibition; PC12 HttQ103-GFP aggregates, Acumen cytometry, 40 h; Potency, µM (highest dose often 46.1 µM), without a hit: at the top dose activity change, negative = inhibition, most hits filed as inhibitors; 220,000 tested, 1.1% active; further: on the % scale 0 is the no-effect control and ±100 the full control effect; nearly all actives have a fitted effect of over 60% in size
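Inducible Q103 Huntingtin exon 1–GFP PC12 line, 1500 cells/well in phenol red free DMEM with 5% equine and 5% calf serum. Tebufenozide 100 nM induced expression; compounds titrated; aggregates quantified by cytometry.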
Active calls of the source: *; ? = inconclusive; . = not tested or not shown; [ ] = dose if it differs, or a comment. The entries come from a sample that favours hits as a whole. Unless noted, the call rests on the fitted dose curve; in most records, active means well fitted curve in the direction sought with a large enough effect; inconclusive means small, poorly fitted or top-dose-only effect, or another doubt; inactive means no such curve, though single readings can be large; an effect the other way counts as inactive or inconclusive. Potency means the concentration at half of the fitted maximal effect.

SMILES	Epigenetic reg	PINK1 modulator	HTT cytoprotect	HTT aggregate
O=[N+]([O-])c1ccc(N/N=C/c2sc(N3CCOCC3)nc2-c2ccccc2)c(S(=O)(=O)Nc2ccccc2Cl)c1	0%	?	-29%	?
CCN(c1ccc(OC)cc1)c1ncnc2nc[nH]c12	1%	-1%	-30%[10 µM]	5.6µM*
COc1ccc(C(=O)Oc2c(CN3CCOCC3)cc(Cl)c3cccnc23)cc1	7.1µM*	1%	-102%	?
Cc1ccc(C(C)NC(=O)c2cccnc2)cc1 (centres undefined)	.	0%	.	.
O=C(NCCOc1ccccc1)c1cccc2c1C(=O)c1ccc(Cl)cc1S2(=O)=O	.	4%	.	.
CC1(C)Cc2c(sc3nc(-c4cccs4)n(N)c(=O)c23)CO1	-7%	-1%[38.3 µM]	-96%	10µM*
CC(C)n1c2ccccc2c2cc([N+](=O)[O-])ccc21	1%	0%	11%[0.074 µM]	2%
CCc1ccccc1N(C)C(=O)CCc1nc(-c2ccc(C)cc2)no1	1%	0%	-66%	11µM*
Cc1cccc(C(=O)Nc2nnc(S(=O)(=O)N3CCCc4ccccc43)s2)c1	?	0%	.	.
CCN(CC)c1ccc(/C=N/n2nnnc2N)c(O)c1	-2%	3%	-28%	5.6µM*
COc1cc(/C=C/C(=O)O)cc(S(=O)(=O)N(CC(C)C)CC(C)C)c1OC	6%	0%	.	?
COc1ccc(NC(=S)NN2CCN(C)CC2)cc1	-1%	-2%	-10%	-17%
CC(C)(C)c1ccc(C(=O)N2CCCN(C(=O)c3ccc(C(C)(C)C)cc3)CC2)cc1	0%	-2%	-16%[10 µM]	?
COc1ccc2c(c1OC)C(=O)OC2Nc1ccc(S(=O)(=O)N=C(N)N)cc1 (centres undefined)	-1%	1%	5%[10 µM]	-25%[9.22 µM]
COc1ccc(N=Cc2c(O)n(-c3cccc(C)n3)c(=O)c3ccccc23)c(OC)c1	13µM*	45µM*	-15%[10 µM]	-7%[9.22 µM]
COc1ccccc1NC1=C(N2CCCCC2)C(=O)c2ccccc2C1=O	1%	16%	-49%[10 µM]	13µM*
O=C(O)c1ccccc1-c1c2ccc(=O)cc-2oc2cc(O)ccc12	2%	.	-125%	0.032µM*
Cc1ccc(F)c(C2C3C=CCC(c4cccc(-c5ccc(N(C)C)cc5)c4)C3C(=O)N2Cc2ccccc2)c1 (centres undefined)	0%	3%	-38%[10 µM]	3.2µM*
CO/N=C/c1ccc(N2CCN(C(=O)c3ccc(Cl)cc3Cl)CC2)c([N+](=O)[O-])c1	-1%	-21%[38.3 µM]	-69%	18µM*
Cc1cc(C)cc(NC(=O)CC2Oc3ccc(C)cc3NC2=O)c1 (centres undefined)	.	0%	.	.
CCOC(=O)c1c(NC(=O)c2ccccc2Cl)sc2c1CCc1ccccc1-2	7%	4%	.	-14%
O=C(Nc1ccc(N2CCOCC2)c(S(=O)(=O)Nc2ccccc2Cl)c1)c1ccccc1	.	1%	.	.
O=C1C(Cl)=C(NCCc2ccccc2)C(=O)c2ccccc21	.	1%	.	.
COc1cccc(CC(=O)N2CCN(S(=O)(=O)c3ccc(Br)cc3)CC2)c1	.	5%	.	.
Cc1cc(C)c(S(=O)(=O)Nc2ccccc2C(=O)O)cc1C	-3%	.	.	.
SMILES	Epigenetic reg	PINK1 modulator	HTT cytoprotect	HTT aggregate
C=CCN(C(=O)c1csnn1)C(C(=O)NC1CCCCC1)c1ccccc1 (centres undefined)	.	1%	.	.
Cc1ccc(NC(=O)/C(C#N)=C/c2ccc(C)s2)c(C)c1	3.2µM*	12%	-7%	12%[9.22 µM]
Cc1c(C(=O)Nc2ccc(OC(F)(F)F)cc2)sc2nc3n(c(=O)c12)CCC3	-4%	7%	-55%	-16%
CCOC(=O)c1sc(NC(=O)c2ccc(Cl)s2)cc1C	0%	7%	-8%[10 µM]	-15%
O=[N+]([O-])c1cnc2ccccn12	0%	0%	4µM*	7%[9.22 µM]
CCc1ccc(C2=NN(S(C)(=O)=O)C(c3cccs3)C2)cc1 (centres undefined)	18µM*	22%[38.3 µM]	-24%	10%[9.22 µM]
Cc1ccccc1NC(=S)N/N=C/C(C)c1ccccc1 (centres undefined)	-7%	0%	4.5µM*	-1%
Cc1cc(SCn2nnc3ccccc3c2=O)nc2ccccc12	-1%	1%	-3%[10 µM]	19%
O=c1c2c(nc3c(-c4ccc(Cl)cc4)c[nH]n13)CCCC2	-2%	?	-58%	7.1µM*
CCOC(=O)/C(=C/C=C1\Sc2ccccc2N1CC)C(C)=O	?	2%	-12%[10 µM]	-4%
O=C(Nc1ccc(C(=O)N2CCOCC2)cc1)Nc1cccc(Cl)c1	0%	3%	-25%[10 µM]	11µM*
Cc1ccc([C@H]2C[C@H](n3cc(COC(=O)c4ccccc4)nn3)[C@@H](O)CN2Cc2cccs2)cc1	.	2%	.	.
Cc1nn(-c2ccccc2)c(N2CCCC2)c1/C=N/NC(=O)c1cc(-c2ccccc2)nc2ccccc12	0%	2%	10%[1.9 µM]	-1%
COc1ccc(C(=O)c2c(C(F)(F)F)oc3c2C(=O)c2ccccc2C3=O)cc1	0%	-3%	-85%	3.2µM*
O=S(c1ccc2ccccc2c1)c1cnns1 (centres undefined)	13%	-1%	-88%	18µM*
COc1ccc(Br)cc1C(C[N+](=O)[O-])c1c(N)n(C)c(=O)n(C)c1=O (centres undefined)	?	-2%	-79%[10 µM]	4µM*
COc1ccccc1N1CCN(C(=O)c2cc3c(=O)oc4ccc(C)cc4c3s2)CC1	3%	0%	.	.
NC(=O)CC(NC(=O)c1ccccc1)c1ccc(NC2CCCCC2)c([N+](=O)[O-])c1 (centres undefined)	-2%	4%	11%[10 µM]	8%[9.22 µM]
c1ccc(-c2csc3nnc(SCc4ccc5c(c4)OCO5)n23)cc1	0%	0%	-2%[10 µM]	10µM*
CCCC(=O)NC(c1ccc2c(c1)OCO2)c1cc(Cl)c2cccnc2c1O (centres undefined)	?	4%	-69%[10 µM]	2.8µM*
CN(C)c1ccc(-c2nc(NC3CCNCC3)c3ccccc3n2)cc1	2.8µM*	4%	-96%	.
Cc1ccc(NC(=O)C(c2ccccc2)N2CCN(C(=O)c3ccco3)CC2)cc1Cl (centres undefined)	.	0%	.	.
Cc1c(C)c(C)c2[nH]c(-c3ccc4c(c3)OCO4)nc2c1C	.	3%	.	.
